From the supplement of paper PMC8728848
This is one part of a sample in which the strongest signals are shown more often than they occur.

system: Neu5Ac(a2-3)Gal(b1-3)[Neu5Ac(a2-6)]GalNAc; assay: glycan array binding signal (z-score within array); higher = stronger binding; settings: glycan notation: IUPAC condensed, linker removed
Procedure, shortened: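 The binding signal is a Z-score computed within each array and averaged over linkers. Arrays of the same protein sequence at different concentrations or buffers were also averaged together. Data originate from 3228 arrays in the Consortium for Functional Glycomics database, kept only where the protein sequence was available.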

Sequence of SRLC (Mus musculus), Q8VIF6 (Q8VIF6 other isoform, or with tags, fused parts or gaps): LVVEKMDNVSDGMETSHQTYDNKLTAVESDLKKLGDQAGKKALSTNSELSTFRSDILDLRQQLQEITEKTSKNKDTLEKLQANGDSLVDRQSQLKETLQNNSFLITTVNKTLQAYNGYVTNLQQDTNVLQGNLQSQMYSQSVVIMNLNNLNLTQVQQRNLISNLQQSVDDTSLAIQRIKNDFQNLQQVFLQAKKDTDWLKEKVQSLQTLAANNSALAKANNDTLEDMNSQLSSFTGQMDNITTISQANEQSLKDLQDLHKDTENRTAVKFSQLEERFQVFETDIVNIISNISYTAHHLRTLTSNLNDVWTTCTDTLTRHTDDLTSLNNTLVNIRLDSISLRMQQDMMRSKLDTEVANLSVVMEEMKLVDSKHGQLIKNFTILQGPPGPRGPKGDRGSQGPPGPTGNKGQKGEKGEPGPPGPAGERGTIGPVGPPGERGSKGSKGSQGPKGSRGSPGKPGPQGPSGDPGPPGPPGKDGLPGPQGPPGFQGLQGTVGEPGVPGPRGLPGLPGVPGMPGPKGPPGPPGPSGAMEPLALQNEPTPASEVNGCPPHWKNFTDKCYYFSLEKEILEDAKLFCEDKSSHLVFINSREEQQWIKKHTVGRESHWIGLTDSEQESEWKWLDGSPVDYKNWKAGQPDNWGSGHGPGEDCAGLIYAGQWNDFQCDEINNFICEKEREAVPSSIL
Sequence of PILRa (Mus musculus), Q2YSF3 (Q2YSF3 entry or part of it): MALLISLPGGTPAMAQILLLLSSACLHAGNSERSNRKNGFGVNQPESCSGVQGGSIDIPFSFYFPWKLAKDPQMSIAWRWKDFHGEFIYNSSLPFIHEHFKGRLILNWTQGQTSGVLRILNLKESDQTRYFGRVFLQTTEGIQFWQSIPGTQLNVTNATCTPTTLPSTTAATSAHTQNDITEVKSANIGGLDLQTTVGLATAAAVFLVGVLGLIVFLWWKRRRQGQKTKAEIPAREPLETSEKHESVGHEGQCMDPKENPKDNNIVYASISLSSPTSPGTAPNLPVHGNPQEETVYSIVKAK
Sequence of Avaren (Actinomycete K97) (chain, as listed by the source): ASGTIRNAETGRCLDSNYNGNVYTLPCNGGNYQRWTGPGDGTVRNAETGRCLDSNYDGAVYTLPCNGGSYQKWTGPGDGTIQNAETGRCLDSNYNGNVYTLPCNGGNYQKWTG

Which “glycan array binding signal (z-score)” value does the source give for Avaren (Actinomycete K97) here?
Its value is -0.174.

SRLC (Mus musculus), Q8VIF6 was tested. Which “glycan array binding signal (z-score)” value did it give?
Its value is -0.214.

How did the “glycan array binding signal (z-score)” value turn out when PILRa (Mus musculus), Q2YSF3 was run?
Its value is 3.58.
